Measurements published in PubChem BioAssay (EPA / NIEHS).
Activity calls are given as the source filed them. The calls were made as follows: active = hit-call score of the fitted dose curve at least 0.9, where 1 is the maximum; inactive = score below 0.9.

How the values were obtained:
Conditions in all cases: mRNA level, 48 h; actives raise or lower the signal
[1] = read-out: ABC Transporter (ABCC2), ABCC2 (gene 1244); test: LTEA_HepaRG_ABCC2: Life Technologies and Expression Analysis (LTEA) Assay for ABC Transporter (ABCC2) using HepaRG (AID 2283464)
Summary of the method: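 HepaRG cells were plated 48 h, switched to serum-free induction medium, then exposed in duplicate for 48 h to 8 concentrations (top 100 uM, half-log steps, 0.5% DMSO). ABCC2 mRNA was measured by qRT-PCR normalized to ACTB/GAPDH/POLR2A; bidirectional fitting versus DMSO.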

[2] = read-out: Broad substrate specificity ATP-binding cassette transporter ABCG2 (Homo sapiens) (UniProt Q9UNQ0); test: LTEA_HepaRG_ABCG2: Life Technologies and Expression Analysis (LTEA) Assay for ABC Transporter (ABCG2) using HepaRG (AID 2283465)
Summary of the method: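 Gene expression of ABCG2 in HepaRG liver cells is quantified by qRT-PCR following 48 h exposure across an eight-point series topping at 100 uM. Values come from bidirectional fitting relative to DMSO vehicle.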

[3] = read-out: ATP-citrate lyase (ACLY), ACLY (gene 47); test: LTEA_HepaRG_ACLY: Life Technologies and Expression Analysis (LTEA) Assay for ATP-citrate lyase (ACLY) using HepaRG (AID 2283466)
Summary of the method: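 ACLY expression changes in human HepaRG liver cells are quantified by qRT-PCR after 48 h exposure to test chemicals (maximum 100 uM, half-log steps). Values are fitted in both directions relative to 0.5% DMSO vehicle.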

[4] = read-out: Peroxisomal acyl-coenzyme A oxidase 1 (ACOX1) gene, ACOX1 (gene 51); test: LTEA_HepaRG_ACOX1: Life Technologies and Expression Analysis (LTEA) Assay for Peroxisomal acyl-coenzyme A oxidase 1 (ACOX1) gene using HepaRG (AID 2283467)
Summary of the method: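 Human HepaRG hepatic cultures, 48 h treatment with test chemicals up to 100 uM. ACOX1 expression read by qRT-PCR relative to 0.5% DMSO vehicle.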

[5] = read-out: Alkaline Phosphatase, Placental (ALPP) gene, ALPP (gene 250); test: LTEA_HepaRG_ALPP: Life Technologies and Expression Analysis (LTEA) Assay for Alkaline Phosphatase, Placental (ALPP) gene using HepaRG (AID 2283468)
Summary of the method: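 Differentiated human HepaRG cells were plated and cultured 48 h, then exposed in duplicate for 48 h in serum-free induction medium to eight half-log concentrations from 100 uM in 0.5% DMSO. ALPP mRNA was measured by TaqMan qRT-PCR, normalized to ACTB, GAPDH, POLR2A.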

[6] = read-out: Bcl-2 (BAD) gene, BAD (gene 572); test: LTEA_HepaRG_BAD: Life Technologies and Expression Analysis (LTEA) Assay for Bcl-2 (BAD) gene using HepaRG (AID 2283469)
Summary of the method: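 Activity values reflect up- or down-regulation of BAD mRNA in human HepaRG hepatic cells treated 48 h in serum-free medium, with eight-point half-log dosing capped at 100 uM and 0.5% DMSO vehicle.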

[7] = read-out: Bcl-2 (BAX) gene, BAX (gene 581); test: LTEA_HepaRG_BAX: Life Technologies and Expression Analysis (LTEA) Assay for Bcl-2 (BAX) gene using HepaRG (AID 2283470)
Summary of the method: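 Gene expression measured by Fluidigm qRT-PCR with three housekeeping genes for normalisation. HepaRG cells, plated 48 h beforehand, treated 48 h at up to 100 uM (8-point, half-log) in 0.5% DMSO. Bidirectional fitting versus DMSO.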

[8] = read-out: adenosine kinase (ADK) gene, ADK (gene 132); test: LTEA_HepaRG_ADK: Life Technologies and Expression Analysis (LTEA) Assay for adenosine kinase (ADK) gene using HepaRG (AID 2283471)
Summary of the method: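 HepaRG (human liver), 48 h chemical exposure, 8-pt half-log series, top 100 uM, 0.5% DMSO vehicle. Readout: ADK mRNA by qRT-PCR vs housekeeping genes; bidirectional curve fit relative to DMSO baseline.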

[9] = read-out: Alpha-fetoprotein (AFP) gene, AFP (gene 174); test: LTEA_HepaRG_AFP: Life Technologies and Expression Analysis (LTEA) Assay for Alpha-fetoprotein (AFP) gene using HepaRG (AID 2283472)
Summary of the method: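 AFP transcript measured by TaqMan qRT-PCR with three housekeeping genes for normalization, after 48 h chemical treatment of HepaRG cells (top 100 uM, half-log steps, 0.5% DMSO). Gain or loss fitted against vehicle.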

[10] = read-out: BCL2L11 (gene 10018); test: LTEA_HepaRG_BCL2L11: Life Technologies and Expression Analysis (LTEA) Assay for Bcl-2 (BCL2L11) gene using HepaRG (AID 2283473)
Summary of the method: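 Differentiated human HepaRG cells in serum-free induction medium were exposed in duplicate for 48 h to eight concentrations (top 100 uM, half-log steps, 0.5% DMSO). BCL2L11 mRNA was quantified by TaqMan qRT-PCR, normalized to ACTB/GAPDH/POLR2A, bidirectional fit versus DMSO.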

[11] = read-out: Apolipoprotein A-V (APOA5) gene, APOA5 (gene 116519); test: LTEA_HepaRG_APOA5: Life Technologies and Expression Analysis (LTEA) Assay for Apolipoprotein A-V (APOA5) gene using HepaRG (AID 2283474)
Summary of the method: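 Differentiated human HepaRG cells were exposed in duplicate for 48 h to eight half-log concentrations from 100 uM in 0.5% DMSO. APOA5 mRNA was quantified by TaqMan qRT-PCR, normalized to ACTB, GAPDH and POLR2A, and fitted bidirectionally against DMSO.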

[12] = read-out: Bcl-2 (BID) gene, BID (gene 637); test: LTEA_HepaRG_BID: Life Technologies and Expression Analysis (LTEA) Assay for Bcl-2 (BID) gene using HepaRG (AID 2283476)
Summary of the method: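 Duplicate 48 h treatments of HepaRG cells in serum-free induction medium spanned 100 uM downward in half-log steps, 0.5% DMSO. Transcript change quantified by qRT-PCR against three housekeeping genes, fitted up or down versus DMSO.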

[13] = read-out: Caspase-3 (Homo sapiens) (UniProt P42574); test: LTEA_HepaRG_CASP3: Life Technologies and Expression Analysis (LTEA) Assay for cysteine-aspartic acid protease (CASP3) using HepaRG (AID 2283477)
Summary of the method: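 Differentiated human HepaRG cells in serum-free induction medium were exposed 48 h to 8-point half-log concentrations from 100 uM (0.5% DMSO vehicle). CASP3 mRNA was measured by qRT-PCR, normalised to ACTB, GAPDH and POLR2A, with bidirectional fitting against DMSO.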

[14] = read-out: Cytochrome P450 (CYP24A1), CYP24A1 (gene 1591); test: LTEA_HepaRG_CYP24A1: Life Technologies and Expression Analysis (LTEA) Assay for Cytochrome P450 (CYP24A1) using HepaRG (AID 2283478)
Summary of the method: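 Differentiated HepaRG cells, pre-cultured 48 h, were exposed in duplicate for 48 h in serum-free induction medium to 8 half-log concentrations (top 100 uM, 0.5% DMSO). CYP24A1 mRNA was quantified by TaqMan qRT-PCR, normalized to ACTB/GAPDH/POLR2A, fitted bidirectionally versus DMSO.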

[15] = read-out: Cytochrome P450 (CYP1A2), CYP1A2 (gene 1544); test: LTEA_HepaRG_CYP1A2: Life Technologies and Expression Analysis (LTEA) Assay for Cytochrome P450 (CYP1A2) using HepaRG (AID 2283479)
Summary of the method: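 Differentiated human HepaRG cells in serum-free induction medium were exposed in duplicate for 48 h to 8-point half-log concentrations up to 100 uM in 0.5% DMSO. CYP1A2 mRNA measured by qRT-PCR, normalized to ACTB, GAPDH, POLR2A; bidirectional fit vs DMSO.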

[16] = read-out: cysteine-aspartic acid protease (CASP8), CASP8 (gene 841); test: LTEA_HepaRG_CASP8: Life Technologies and Expression Analysis (LTEA) Assay for cysteine-aspartic acid protease (CASP8) using HepaRG (AID 2283480)
Summary of the method: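 Concentration-response in duplicate up to 100 uM (half-log steps, 0.5% DMSO) on differentiated HepaRG cultures for 48 h. Expression change of CASP8 mRNA is determined by TaqMan qRT-PCR with housekeeping-gene normalization.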

[17] = read-out: Cytochrome P450 (CYP2B6), CYP2B6 (gene 1555); test: LTEA_HepaRG_CYP2B6: Life Technologies and Expression Analysis (LTEA) Assay for Cytochrome P450 (CYP2B6) using HepaRG (AID 2283481)
Summary of the method: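 Differentiated HepaRG cells, serum-free induction medium, exposed 48 h in duplicate to 8-point half-log concentrations from 100 uM in 0.5% DMSO. CYP2B6 mRNA by qRT-PCR, normalized to ACTB, GAPDH, POLR2A; bidirectional fit versus DMSO.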

[18] = read-out: CYP2C8 (gene 1558); test: LTEA_HepaRG_CYP2C8: Life Technologies and Expression Analysis (LTEA) Assay for CYP2C8 using HepaRG (AID 2283483)
Summary of the method: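 This is a transcriptional endpoint in HepaRG cultures: 48 h exposure, highest concentration 100 uM. CYP2C8 mRNA is quantified by TaqMan qRT-PCR.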

Measured: AC50

Sequence of Broad substrate specificity ATP-binding cassette transporter ABCG2 (Homo sapiens) (Q9UNQ0 whole entry, looked up): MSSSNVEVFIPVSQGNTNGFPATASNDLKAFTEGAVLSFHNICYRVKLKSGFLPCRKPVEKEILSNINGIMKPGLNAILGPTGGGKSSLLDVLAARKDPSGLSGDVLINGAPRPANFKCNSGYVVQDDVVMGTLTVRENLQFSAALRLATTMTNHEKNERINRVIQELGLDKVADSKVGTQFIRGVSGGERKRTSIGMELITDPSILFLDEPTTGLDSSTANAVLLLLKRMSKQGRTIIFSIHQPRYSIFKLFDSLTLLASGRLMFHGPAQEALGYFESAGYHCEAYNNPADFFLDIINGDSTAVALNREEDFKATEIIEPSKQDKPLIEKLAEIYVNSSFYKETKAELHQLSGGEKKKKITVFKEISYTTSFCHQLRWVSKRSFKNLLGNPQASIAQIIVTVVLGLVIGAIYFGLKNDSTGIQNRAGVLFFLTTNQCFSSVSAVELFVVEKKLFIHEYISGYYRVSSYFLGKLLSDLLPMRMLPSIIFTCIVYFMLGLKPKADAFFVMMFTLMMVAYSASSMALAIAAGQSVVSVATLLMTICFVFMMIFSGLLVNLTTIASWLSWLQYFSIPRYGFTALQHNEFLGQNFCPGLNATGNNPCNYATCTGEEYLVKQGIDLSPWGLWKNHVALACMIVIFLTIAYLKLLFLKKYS
Sequence of Caspase-3 (Homo sapiens) (P42574 whole entry, looked up): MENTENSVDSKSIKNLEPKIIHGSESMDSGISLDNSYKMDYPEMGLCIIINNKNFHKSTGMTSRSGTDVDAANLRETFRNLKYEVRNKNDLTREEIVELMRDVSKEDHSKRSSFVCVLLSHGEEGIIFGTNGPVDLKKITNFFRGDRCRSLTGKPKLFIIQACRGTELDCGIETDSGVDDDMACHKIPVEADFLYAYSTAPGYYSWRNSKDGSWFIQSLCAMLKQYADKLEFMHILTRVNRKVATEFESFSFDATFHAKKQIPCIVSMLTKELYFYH

OCc1ccccc1
inactive: all assays above

NC(N)=O
inactive: all assays above

OCCNCCO
active: [5] 50 µM | [9] 50 µM | [17] 50 µM
inactive: all other assays above

CCOc1ccc2[nH]cc(C(=O)NCc3ccccc3)c(=O)c2n1
active: [9] 81.3 µM | [15] 32 µM
inactive: all other assays above
